Source: PubChem BioAssay (EPA / NIEHS)
Activity calls are given as the source filed them. Rule for the calls: active = hit-call score of the fitted dose curve at least 0.9, where 1 is the maximum; inactive = score below 0.9.

Assays:
Details in all cases: mRNA level, 48 h; actives raise or lower the signal
[1] = read-out: flavin-containing dimethylaniline monooxygenases 3 (FMO3), FMO3 (gene 2328); experiment: LTEA_HepaRG_FMO3: Life Technologies and Expression Analysis (LTEA) Assay for flavin-containing dimethylaniline monooxygenases 3 (FMO3) using HepaRG (AID 2283453)
Procedure, shortened: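 Differentiated HepaRG cells in serum-free induction medium, exposed 48 h in duplicate to 8 half-log concentrations up to 100 uM in 0.5% DMSO. FMO3 mRNA by qRT-PCR, normalized to ACTB, GAPDH, POLR2A; bidirectional fit vs DMSO.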

[2] = read-out: Cytochrome P450 (CYP1A1), CYP1A1 (gene 1543); experiment: LTEA_HepaRG_CYP1A1: Life Technologies and Expression Analysis (LTEA) Assay for Cytochrome P450 (CYP1A1) using HepaRG (AID 2283454)
Procedure, shortened: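 Induction of CYP1A1 mRNA in a human hepatic cell line was measured 48 h after dosing, with 1 mM phenobarbital as induction positive control and 0.5% DMSO vehicle as baseline for bidirectional curve fitting.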

[3] = read-out: CFLAR gene, CFLAR (gene 8837); experiment: LTEA_HepaRG_CFLAR: Life Technologies and Expression Analysis (LTEA) Assay for CFLAR gene using HepaRG (AID 2283455)
Procedure, shortened: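 Differentiated HepaRG cells in serum-free induction medium were exposed 48 h in duplicate to eight half-log concentrations up to 100 uM in 0.5% DMSO; mRNA measured by TaqMan qRT-PCR, normalized to ACTB, GAPDH, POLR2A; bidirectional fitting versus DMSO.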

[4] = read-out: Forkhead box O1 (FOXO1), FOXO1 (gene 2308); experiment: LTEA_HepaRG_FOXO1: Life Technologies and Expression Analysis (LTEA) Assay for Forkhead box O1 (FOXO1) using HepaRG (AID 2283456)
Procedure, shortened: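 Differentiated HepaRG cells, in serum-free induction medium with 0.5% DMSO, exposed 48 h in duplicate to 8-point half-log series from 100 uM. FOXO1 mRNA measured by TaqMan qRT-PCR, normalized to ACTB, GAPDH, POLR2A; bidirectional fit versus DMSO.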

[5] = read-out: growth arrest and DNA damage 45 (GADD45A), GADD45A (gene 1647); experiment: LTEA_HepaRG_GADD45A: Life Technologies and Expression Analysis (LTEA) Assay for growth arrest and DNA damage 45 (GADD45A) using HepaRG (AID 2283458)
Procedure, shortened: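 Cells plated and cultured 48 h, switched to serum-free induction medium, then dosed for 48 h (100 uM top, half-log dilutions, 0.5% DMSO). RNA was isolated and transcript measured by Fluidigm qRT-PCR.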

[6] = read-out: Forkhead box O3 (FOXO3), FOXO3 (gene 2309); experiment: LTEA_HepaRG_FOXO3: Life Technologies and Expression Analysis (LTEA) Assay for Forkhead box O3 (FOXO3) using HepaRG (AID 2283459)
Procedure, shortened: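 Differentiated human HepaRG cells, 48 h post-plating, exposed in duplicate for 48 h in serum-free induction medium; 8-point half-log series from 100 uM in 0.5% DMSO. FOXO3 mRNA by TaqMan qRT-PCR, normalized to ACTB/GAPDH/POLR2A; bidirectional fit versus DMSO.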

[7] = read-out: ABC Transporter (ABCB1), ABCB1 (gene 5243); experiment: LTEA_HepaRG_ABCB1: Life Technologies and Expression Analysis (LTEA) Assay for ABC Transporter (ABCB1) using HepaRG (AID 2283460)
Procedure, shortened: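 HepaRG cells exposed in duplicate for 48 h in serum-free induction medium to eight half-log concentrations up to 100 uM in 0.5% DMSO. ABCB1 mRNA quantified by qRT-PCR, normalised to ACTB, GAPDH and POLR2A; fitted bidirectionally versus DMSO.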

[8] = read-out: growth arrest and DNA damage 45 (GADD45B), GADD45B (gene 4616); experiment: LTEA_HepaRG_GADD45B: Life Technologies and Expression Analysis (LTEA) Assay for growth arrest and DNA damage 45 (GADD45B) using HepaRG (AID 2283461)
Procedure, shortened: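 Values are bidirectional concentration-response fits against 0.5% DMSO controls. Underlying data: qRT-PCR mRNA levels in human HepaRG liver cells treated 48 h in serum-free induction medium, eight concentrations topping at 100 uM.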

[9] = read-out: ABC Transporter (ABCC3), ABCC3 (gene 8714); experiment: LTEA_HepaRG_ABCC3: Life Technologies and Expression Analysis (LTEA) Assay for ABC Transporter (ABCC3) using HepaRG (AID 2283462)
Procedure, shortened: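 Differentiated HepaRG liver cells receive test chemicals at eight concentrations (max 100 uM) for 48 h. Expression of ABCC3 is quantified by qRT-PCR against ACTB, GAPDH and POLR2A, and activity is fitted in both directions against the DMSO control.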

[10] = read-out: ABC Transporter (ABCB11), ABCB11 (gene 8647); experiment: LTEA_HepaRG_ABCB11: Life Technologies and Expression Analysis (LTEA) Assay for ABC Transporter (ABCB11) using HepaRG (AID 2283463)
Procedure, shortened: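 Differentiated human HepaRG cells in serum-free induction medium, dosed in duplicate for 48 h. Eight-point half-log series from 100 uM in 0.5% DMSO; ABCB11 mRNA by qRT-PCR, normalized to ACTB, GAPDH, POLR2A, fitted bidirectionally versus DMSO.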

[11] = read-out: ABC Transporter (ABCC2), ABCC2 (gene 1244); experiment: LTEA_HepaRG_ABCC2: Life Technologies and Expression Analysis (LTEA) Assay for ABC Transporter (ABCC2) using HepaRG (AID 2283464)
Procedure, shortened: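 Gene expression of ABCC2 was determined by qRT-PCR in HepaRG cells exposed 48 h to chemicals (highest 100 uM, half-log dilutions). Activity was fitted in both directions relative to 0.5% DMSO vehicle.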

[12] = read-out: Broad substrate specificity ATP-binding cassette transporter ABCG2 (Homo sapiens) (UniProt Q9UNQ0); experiment: LTEA_HepaRG_ABCG2: Life Technologies and Expression Analysis (LTEA) Assay for ABC Transporter (ABCG2) using HepaRG (AID 2283465)
Procedure, shortened: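 Differentiated HepaRG cells were exposed for 48 h in serum-free induction medium to 8 half-log concentrations, top 100 uM, in 0.5% DMSO. ABCG2 mRNA was measured by qRT-PCR, normalized to ACTB, GAPDH and POLR2A, with bidirectional fitting versus DMSO.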

[13] = read-out: ATP-citrate lyase (ACLY), ACLY (gene 47); experiment: LTEA_HepaRG_ACLY: Life Technologies and Expression Analysis (LTEA) Assay for ATP-citrate lyase (ACLY) using HepaRG (AID 2283466)
Procedure, shortened: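 Differentiated HepaRG cells exposed 48 h in serum-free induction medium to eight half-log concentrations up to 100 uM in 0.5% DMSO, duplicates. Transcript measured by Fluidigm TaqMan qRT-PCR, normalized to ACTB, GAPDH, POLR2A; bidirectional fit versus DMSO.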

[14] = read-out: Peroxisomal acyl-coenzyme A oxidase 1 (ACOX1) gene, ACOX1 (gene 51); experiment: LTEA_HepaRG_ACOX1: Life Technologies and Expression Analysis (LTEA) Assay for Peroxisomal acyl-coenzyme A oxidase 1 (ACOX1) gene using HepaRG (AID 2283467)
Procedure, shortened: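 HepaRG cells, plated 48 h then switched to serum-free induction medium, were exposed in duplicate for 48 h to 8-point half-log concentrations up to 100 uM in 0.5% DMSO. ACOX1 mRNA was measured by qRT-PCR, normalized to ACTB/GAPDH/POLR2A, and fitted bidirectionally versus DMSO.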

[15] = read-out: Alkaline Phosphatase, Placental (ALPP) gene, ALPP (gene 250); experiment: LTEA_HepaRG_ALPP: Life Technologies and Expression Analysis (LTEA) Assay for Alkaline Phosphatase, Placental (ALPP) gene using HepaRG (AID 2283468)
Procedure, shortened: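 Expression of ALPP was quantified by qRT-PCR against three housekeeping genes in human HepaRG cultures treated for 48 h with an eight-point concentration series up to 100 uM. Activity in either direction was fitted relative to 0.5% DMSO.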

[16] = read-out: Bcl-2 (BAD) gene, BAD (gene 572); experiment: LTEA_HepaRG_BAD: Life Technologies and Expression Analysis (LTEA) Assay for Bcl-2 (BAD) gene using HepaRG (AID 2283469)
Procedure, shortened: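 Differentiated HepaRG cells were exposed in duplicate in 0.5% DMSO for 48 h to eight-point half-log concentrations up to 100 uM. BAD mRNA was measured by Fluidigm TaqMan qRT-PCR, normalized to ACTB, GAPDH and POLR2A, and fitted bidirectionally against DMSO.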

[17] = read-out: Bcl-2 (BAX) gene, BAX (gene 581); experiment: LTEA_HepaRG_BAX: Life Technologies and Expression Analysis (LTEA) Assay for Bcl-2 (BAX) gene using HepaRG (AID 2283470)
Procedure, shortened: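 HepaRG (human liver), 48 h exposure, duplicate wells. 8-pt curve, half-log from 100 uM, 0.5% DMSO. BAX transcript by TaqMan qRT-PCR; ACTB/GAPDH/POLR2A normalization; gain or loss vs DMSO baseline.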

[18] = read-out: adenosine kinase (ADK) gene, ADK (gene 132); experiment: LTEA_HepaRG_ADK: Life Technologies and Expression Analysis (LTEA) Assay for adenosine kinase (ADK) gene using HepaRG (AID 2283471)
Procedure, shortened: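 Read-out is ADK transcript level measured by qRT-PCR and normalised to three housekeeping genes. Cells are human HepaRG, dosed for 48 h at up to 100 uM in 0.5% DMSO. Gain or loss of signal is fitted against DMSO controls.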

[19] = read-out: Alpha-fetoprotein (AFP) gene, AFP (gene 174); experiment: LTEA_HepaRG_AFP: Life Technologies and Expression Analysis (LTEA) Assay for Alpha-fetoprotein (AFP) gene using HepaRG (AID 2283472)
Procedure, shortened: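 HepaRG, single lot; 48 h post-plating -> serum-free induction medium; cpd 8-pt, 100 uM top, half-log, 0.5% DMSO, duplicate, 48 h. RNA -> qRT-PCR AFP, norm ACTB/GAPDH/POLR2A. Bidirectional fit vs DMSO.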

Measured: AC50

Chain of Broad substrate specificity ATP-binding cassette transporter ABCG2 (Homo sapiens) (Q9UNQ0 whole entry, looked up): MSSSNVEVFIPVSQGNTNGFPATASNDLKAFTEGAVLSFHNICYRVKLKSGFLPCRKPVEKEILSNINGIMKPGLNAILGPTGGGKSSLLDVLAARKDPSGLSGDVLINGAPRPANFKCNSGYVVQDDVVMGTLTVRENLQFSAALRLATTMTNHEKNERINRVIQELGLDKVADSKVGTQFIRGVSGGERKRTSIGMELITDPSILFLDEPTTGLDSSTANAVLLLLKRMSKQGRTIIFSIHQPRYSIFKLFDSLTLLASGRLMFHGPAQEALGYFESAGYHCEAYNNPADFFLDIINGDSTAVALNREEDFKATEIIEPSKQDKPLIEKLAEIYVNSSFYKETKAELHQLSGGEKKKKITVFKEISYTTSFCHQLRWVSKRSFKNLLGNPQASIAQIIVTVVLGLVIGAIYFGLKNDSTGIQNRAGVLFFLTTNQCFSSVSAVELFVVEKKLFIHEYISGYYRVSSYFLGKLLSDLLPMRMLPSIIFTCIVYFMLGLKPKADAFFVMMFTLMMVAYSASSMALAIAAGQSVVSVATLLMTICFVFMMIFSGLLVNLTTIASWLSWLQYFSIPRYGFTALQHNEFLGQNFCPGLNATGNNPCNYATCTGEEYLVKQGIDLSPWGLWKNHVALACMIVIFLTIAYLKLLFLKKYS

C[C@]12CC[C@@H]3c4ccc(O)cc4C[C@@H](CCCCCCCCCS(=O)CCCC(F)(F)C(F)(F)F)[C@H]3[C@@H]1CC[C@@H]2O (stereo partly drawn)
inactive: [2] | [3] | [6] | [8] | [12] | [13] | [15] | [17] | [18]
active: [1] 44.4 µM | [4] 0.0681 µM | [5] 0.105 µM | [7] 27.8 µM | [9] 30.9 µM | [10] 10.5 µM | [11] 22.4 µM | [14] 21.1 µM | [16] 0.045 µM | [19] 33.1 µM

c1ccc(Nc2ccccc2)cc1
not listed: [12]
inactive: all other assays above

CCCCC(CC)CN1C(=O)C2C3C=CC(C3)C2C1=O (stereo not drawn)
active: [1] 78.7 µM | [2] 12.6 µM | [7] 12.5 µM | [9] 50 µM | [10] 89 µM | [12] 13.2 µM | [13] 73 µM | [15] 65.4 µM | [19] 50 µM
inactive: all other assays above

O=C(c1ccccc1)C1CCCCC1
inactive: all assays above

N#CSCSc1nc2ccccc2s1
active: [2] 49.4 µM | [10] 63.3 µM | [15] 40.3 µM
inactive: all other assays above

CCCCOC(=O)[C@@H](C)Oc1ccc(Oc2ccc(C(F)(F)F)cn2)cc1
active: [2] 50.2 µM | [10] 20.6 µM
inactive: all other assays above
